The source of these data is PubChem BioAssay (NCI).

The structures appear in SMILES notation. This is part of a sample that, as a whole, favours compounds with a hit. Of some 83,000 tested, about 20% had one in any assay.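 Each cell line was grown in a 96-well plate and treated with one concentration of compound for 48 hours. Values below 10 were considered active.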 Values without a mark were called inactive. Calls of active or inactive are those of the source.

Test systems include SK-MEL-2 melanoma; EKVX NSCLC; SN12C renal; UO-31 renal; TK-10 renal; ACHN renal; CAKI-1 renal; A498 renal; CCRF-CEM leukemia; MOLT-4 leukemia; RPMI-8226 leukemia; OVCAR-8 ovarian; OVCAR-5 ovarian; OVCAR-4 ovarian; SK-OV-3 ovarian; IGROV1 ovarian; OVCAR-3 ovarian; HS 578T breast; NCI/ADR-RES ovarian.
Common to all, as to assay: NCI-60 one-dose screen, 48 h (100 = growth as untreated, 0 = no growth, -100 = all killed)
What all share (conditions): 10 µM unless noted

For the molecule `CN(C(=O)NCc1cccc(F)c1Cl)[C@H](COC(=O)Nc1cc2ccccc2cn1)CC(O)CO` (some centres not stated), the growth in the assay with SK-MEL-2 melanoma is 113%; in the assay with EKVX NSCLC, 77.4%; in the assay with SN12C renal, 86.1%; with UO-31 renal it was 51.8%; in the assay with TK-10 renal, 101%; with ACHN renal, 107%. The growth is 25.8% in the assay with CAKI-1 renal; 54.7% in the assay with A498 renal; 64.9% with CCRF-CEM leukemia; 94.9% in the assay with MOLT-4 leukemia; 119% in the assay with RPMI-8226 leukemia; 88.1% in the assay with OVCAR-8 ovarian. For the same molecule, the growth in the assay on OVCAR-5 ovarian is 95.8%; in the assay with OVCAR-4 ovarian, 94.6%; in the assay on SK-OV-3 ovarian, 78.5%; with IGROV1 ovarian, 71.9%; in the assay with OVCAR-3 ovarian, 103%; in the assay on HS 578T breast it was -0.749% (active). In the assay with NCI/ADR-RES ovarian, the growth was 98.6%.

Regarding `CCOC(=O)/C=C1\S/C(=N\Nc2ccc([N+](=O)[O-])cc2[N+](=O)[O-])N(Cc2ccccc2)C1=O`, the growth is 102% in the assay on SK-MEL-2 melanoma; 86.4% in the assay on EKVX NSCLC; 57.3% with SN12C renal; 66.4% in the assay with UO-31 renal; 115% in the assay with TK-10 renal; 84.3% in the assay on ACHN renal. Besides, the growth in the assay on CAKI-1 renal is 81.1%; in the assay on A498 renal it was 70.4%; in the assay with CCRF-CEM leukemia it was 39.6%; in the assay with MOLT-4 leukemia it was 67.5%; with RPMI-8226 leukemia it was 7.78% (active); in the assay on OVCAR-8 ovarian it was 73.4%. Moreover, the growth with OVCAR-5 ovarian is 95%; with OVCAR-4 ovarian it was 69.2%; in the assay on SK-OV-3 ovarian, 104%; with IGROV1 ovarian, 88.5%; with OVCAR-3 ovarian, 83.5%; with HS 578T breast, 84.3%. In the assay on NCI/ADR-RES ovarian, the growth was 75.2%.

`O=C(CSc1nccc(Nc2ccc(S(=O)(=O)Nc3nccs3)cc2)n1)c1ccc(C(F)(F)F)cc1`: the growth is 102% in the assay with SK-MEL-2 melanoma; 94.4% in the assay with EKVX NSCLC; 102% in the assay on SN12C renal; 69.2% in the assay with UO-31 renal; 112% with TK-10 renal; 100% with ACHN renal. In addition, the growth with CAKI-1 renal was 90.1%; with A498 renal it was 109%; in the assay with CCRF-CEM leukemia it was 108%; in the assay with MOLT-4 leukemia, 112%; in the assay with RPMI-8226 leukemia it was 104%; in the assay with OVCAR-8 ovarian, 96.2%. Besides, the growth with OVCAR-5 ovarian is 111%; in the assay with OVCAR-4 ovarian, 106%; with SK-OV-3 ovarian, 96.9%; in the assay with IGROV1 ovarian it was 91.1%; in the assay with OVCAR-3 ovarian it was 112%; in the assay with HS 578T breast, 98.5%. The growth in the assay with NCI/ADR-RES ovarian is 98.5%.

With `CCN1C(=O)N(CC)C2Nn3c(s/c(=C\c4ccc([N+](=O)[O-])cc4)c3=O)=NC21` (configuration not stated), the growth with SK-MEL-2 melanoma is 110%; in the assay with EKVX NSCLC, 73.3%; in the assay on SN12C renal, 79.7%; with UO-31 renal it was 55.1%; in the assay on TK-10 renal it was 69.9%; in the assay with ACHN renal, 74.9%. In addition, the growth with CAKI-1 renal is 79.8%; in the assay on A498 renal it was 53.2%; with CCRF-CEM leukemia, 40.6%; in the assay on MOLT-4 leukemia, 61.7%; in the assay on RPMI-8226 leukemia, 51.8%; in the assay with OVCAR-8 ovarian it was 66.7%. Also, the growth is 82.5% with OVCAR-5 ovarian; 14.2% in the assay on OVCAR-4 ovarian; 105% with SK-OV-3 ovarian; 17.3% in the assay with IGROV1 ovarian; 11.6% in the assay with OVCAR-3 ovarian; 83.4% with HS 578T breast. Besides, the growth in the assay on NCI/ADR-RES ovarian was 23.4%.

`Cc1onc2c(-c3ccccc3)n[nH]c(=O)c12`: the growth with SK-MEL-2 melanoma is 135%; in the assay on EKVX NSCLC, 62.8%; in the assay with SN12C renal it was 101%; with UO-31 renal it was 106%; with TK-10 renal it was 78.9%; in the assay with ACHN renal, 107%. Further, the growth in the assay with CAKI-1 renal is 74.1%; in the assay on A498 renal, 90.2%; in the assay with CCRF-CEM leukemia, 106%; in the assay with MOLT-4 leukemia, 76%; with RPMI-8226 leukemia, 107%; with OVCAR-8 ovarian it was 116%. The growth was 98.8% with OVCAR-5 ovarian; 108% with OVCAR-4 ovarian; 87.1% in the assay with SK-OV-3 ovarian; 127% in the assay on HS 578T breast; 106% with NCI/ADR-RES ovarian.

`COc1ccc(-c2cnc3ccccc3n2)cc1`: the growth in the assay with SK-MEL-2 melanoma was 112%; with EKVX NSCLC it was 88.2%; with SN12C renal, 93.7%; with UO-31 renal it was 81.9%; in the assay with TK-10 renal it was 91.3%; in the assay on ACHN renal, 97.9%. For the same molecule, the growth is 84.4% in the assay on CAKI-1 renal; 95% in the assay with A498 renal; 97.4% in the assay on CCRF-CEM leukemia; 103% in the assay with MOLT-4 leukemia; 97.2% in the assay with RPMI-8226 leukemia; 99.7% with OVCAR-8 ovarian. In addition, the growth in the assay on OVCAR-5 ovarian is 92.6%; with OVCAR-4 ovarian it was 94.2%; with SK-OV-3 ovarian, 98.5%; in the assay on OVCAR-3 ovarian, 103%; with HS 578T breast it was 89.4%; in the assay with NCI/ADR-RES ovarian it was 102%.

Consider `CCOC(=O)c1nc(Nc2ccc(C(C)=O)cc2)sc1C`, for which the growth in the assay with SK-MEL-2 melanoma is 106%; in the assay on EKVX NSCLC, 97.8%; in the assay on SN12C renal it was 104%; in the assay on UO-31 renal, 91.8%; with TK-10 renal it was 97.9%; with ACHN renal it was 101%. Moreover, the growth is 94.7% in the assay on CAKI-1 renal; 75.1% in the assay on A498 renal; 99.9% with CCRF-CEM leukemia; 97.8% in the assay with MOLT-4 leukemia; 103% in the assay on RPMI-8226 leukemia; 103% with OVCAR-8 ovarian. Besides, the growth with OVCAR-5 ovarian is 99.5%; in the assay with OVCAR-4 ovarian, 96.4%; with SK-OV-3 ovarian, 107%; in the assay on OVCAR-3 ovarian, 105%; in the assay with HS 578T breast, 105%; in the assay on NCI/ADR-RES ovarian it was 101%.

Turning to `BrCCCc1n(Cc2ccc3ccccc3c2)c2ccccc2[n+]1Cc1ccc2ccccc2c1`, the growth in the assay with SK-MEL-2 melanoma was -50.8% (active); in the assay on EKVX NSCLC, -10.7% (active); with SN12C renal it was -92.8% (active); in the assay with UO-31 renal, 52.8%; with TK-10 renal it was -85.7% (active); in the assay with ACHN renal, 5.29% (active). Besides, the growth was -90.7% (active) in the assay with CAKI-1 renal; -32.5% (active) with A498 renal; -41.6% (active) in the assay on CCRF-CEM leukemia; -35.9% (active) in the assay with MOLT-4 leukemia; -58.8% (active) with RPMI-8226 leukemia; -69.2% (active) with OVCAR-8 ovarian. Moreover, the growth in the assay with OVCAR-5 ovarian is -4.99% (active); with OVCAR-4 ovarian it was -24.7% (active); in the assay on SK-OV-3 ovarian it was -38.2% (active); in the assay on OVCAR-3 ovarian it was -71.5% (active); in the assay with HS 578T breast, -48.2% (active); in the assay with NCI/ADR-RES ovarian, 58.3%.
